Columns and labels:
[1] = molecular target: T1, GST-Nv-NF-kB (Ser allele) (Nematostella vectensis, UniProt A7UNT2 2-411); experiment: protein-binding microarray (PBM); PBM: ~300 nM protein, 6 mM HEPES pH 7.8, 80 mM KCl, 0.5 mM EDTA, 0.5 mM EGTA, 6% glycerol, 35 ng/ul poly-dIdC, 1% milk, 1 h, room temperature; Ap Aiptasia and Nv Nematostella (sea anemones) / Co Capsaspora / Aq Amphimedon (sponge) / Dm Drosophila / Hu human; RHD is the Rel homology domain; high values mean tight binding; conditions: dsDNA, one strand shown
T1 sequence: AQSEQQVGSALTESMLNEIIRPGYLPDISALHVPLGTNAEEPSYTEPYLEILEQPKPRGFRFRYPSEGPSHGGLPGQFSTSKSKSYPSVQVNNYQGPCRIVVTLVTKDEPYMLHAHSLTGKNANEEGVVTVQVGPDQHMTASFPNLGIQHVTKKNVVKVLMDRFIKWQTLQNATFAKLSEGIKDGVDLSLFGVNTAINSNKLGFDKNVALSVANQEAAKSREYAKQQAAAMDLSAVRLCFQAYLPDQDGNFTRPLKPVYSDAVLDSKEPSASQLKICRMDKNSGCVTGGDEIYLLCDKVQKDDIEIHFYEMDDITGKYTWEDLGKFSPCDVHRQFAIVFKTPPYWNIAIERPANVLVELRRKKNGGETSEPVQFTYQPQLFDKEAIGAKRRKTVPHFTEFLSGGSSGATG

GST-Hu-p50 = GST-Hu-p50 (Homo sapiens, UniProt P19838 7-356); experiment: as above; conditions: dsDNA, one strand shown
Chain of GST-Hu-p50 (P19838 7-356): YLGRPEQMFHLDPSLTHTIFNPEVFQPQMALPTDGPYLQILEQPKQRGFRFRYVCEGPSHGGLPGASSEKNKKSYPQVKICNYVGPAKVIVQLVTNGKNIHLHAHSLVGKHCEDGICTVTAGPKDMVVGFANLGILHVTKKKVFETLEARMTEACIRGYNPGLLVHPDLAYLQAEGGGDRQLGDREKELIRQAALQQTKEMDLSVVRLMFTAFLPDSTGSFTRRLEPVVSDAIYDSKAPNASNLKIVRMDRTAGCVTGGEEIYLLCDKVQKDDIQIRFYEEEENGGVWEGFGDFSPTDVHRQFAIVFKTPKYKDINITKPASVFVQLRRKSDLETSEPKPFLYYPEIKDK

| Sequence | binding signal [1] [z-score] | binding signal (GST-Hu-p50) [z-score] |
| --- | --- | --- |
| CCGATTAACATCACCTTGGGAAATGATGTTAATCGGGTCTTGATTCGCTTGACGCTGCTG | 2.17 | 2.17 |
| CCGATTAACATCAGAATCTCCCATGATGTTAATCGGGTCTTGATTCGCTTGACGCTGCTG | 1.67 | 2.18 |
| CCGATTAACATCAAGGGTTTTCCTGATGTTAATCGGGTCTTGATTCGCTTGACGCTGCTG | 2.41 | 2.92 |
| CCGATTAACATCAGGGGCGCCCCTGATGTTAATCGGGTCTTGATTCGCTTGACGCTGCTG | 4.55 | 4.9 |
| CCGATTAACATCAGGGAAATAAATGATGTTAATCGGGTCTTGATTCGCTTGACGCTGCTG | 4.6 | 3.23 |
| CCGATTAACATCAGAAGATTCCCTGATGTTAATCGGGTCTTGATTCGCTTGACGCTGCTG | 3.95 | 4.09 |
| CCGATTAACATCAACTTTCCCAGTGATGTTAATCGGGTCTTGATTCGCTTGACGCTGCTG | 1.7 | 1.59 |
| CCGATTAACATCAGTCCCGCACTTGATGTTAATCGGGTCTTGATTCGCTTGACGCTGCTG | 1.03 | 1.18 |
| CCGATTAACATCAGGGGAAGGTATGATGTTAATCGGGTCTTGATTCGCTTGACGCTGCTG | 5.76 | 3.52 |
| CCGATTAACATCAGGGGGTAATATGATGTTAATCGGGTCTTGATTCGCTTGACGCTGCTG | 5.13 | 4.43 |
| CCGATTAACATCAGGATATTCCCTGATGTTAATCGGGTCTTGATTCGCTTGACGCTGCTG | 4.19 | 3.1 |
| CCGATTAACATCACCCCTCCCCGTGATGTTAATCGGGTCTTGATTCGCTTGACGCTGCTG | 3.23 | 3.01 |
| CCGATTAACATCAAGCACCCCCTTGATGTTAATCGGGTCTTGATTCGCTTGACGCTGCTG | 4.85 | 4.55 |
| CCGATTAACATCATGGAGGGAGGTGATGTTAATCGGGTCTTGATTCGCTTGACGCTGCTG | 1.02 | 1.63 |
| CCGATTAACATCACAATACCCCCTGATGTTAATCGGGTCTTGATTCGCTTGACGCTGCTG | 5.97 | 4.87 |
| CCGATTAACATCAAAAAACCCACTGATGTTAATCGGGTCTTGATTCGCTTGACGCTGCTG | 2.84 | 3.37 |
| CCGATTAACATCACGGAAAACCCTGATGTTAATCGGGTCTTGATTCGCTTGACGCTGCTG | 1.92 | 2.12 |

| Sequence | binding signal [1] [z-score] | binding signal (GST-Hu-p50) [z-score] |
| --- | --- | --- |
| CCGATTAACATCACATATACCCCTGATGTTAATCGGGTCTTGATTCGCTTGACGCTGCTG | 1.38 | 2.14 |
| CCGATTAACATCAGGCGTCCCCCTGATGTTAATCGGGTCTTGATTCGCTTGACGCTGCTG | 4.71 | 4.92 |
| CCGATTAACATCAACGGGAATTCTGATGTTAATCGGGTCTTGATTCGCTTGACGCTGCTG | 5.37 | 3.82 |
| CCGATTAACATCAAAAGAATCCCTGATGTTAATCGGGTCTTGATTCGCTTGACGCTGCTG | 2.43 | 3.14 |
| CCGATTAACATCAGGCTTCCCCCTGATGTTAATCGGGTCTTGATTCGCTTGACGCTGCTG | 6.08 | 5.25 |
| CCGATTAACATCAGGTAATCACCTGATGTTAATCGGGTCTTGATTCGCTTGACGCTGCTG | 2.78 | 2.85 |
| CCGATTAACATCAGGACTTTACCTGATGTTAATCGGGTCTTGATTCGCTTGACGCTGCTG | 2.66 | 2.67 |
| CCGATTAACATCAAATTCCCAAATGATGTTAATCGGGTCTTGATTCGCTTGACGCTGCTG | 3.82 | 3.01 |
| CCGATTAACATCAGGGGGTATACTGATGTTAATCGGGTCTTGATTCGCTTGACGCTGCTG | 4.26 | 3.99 |
| CCGATTAACATCAGGAAAAGCCCTGATGTTAATCGGGTCTTGATTCGCTTGACGCTGCTG | 1.03 | 2.56 |
| CCGATTAACATCAGGGGGCATTATGATGTTAATCGGGTCTTGATTCGCTTGACGCTGCTG | 3.29 | 4.09 |
| CCGATTAACATCAAATTCCCAGTTGATGTTAATCGGGTCTTGATTCGCTTGACGCTGCTG | 3.92 | 2.85 |
| CCGATTAACATCAGAAATCCCGCTGATGTTAATCGGGTCTTGATTCGCTTGACGCTGCTG | 2.45 | 2.45 |
| CCGATTAACATCAGGGGGAGTGATGATGTTAATCGGGTCTTGATTCGCTTGACGCTGCTG | 4.81 | 4.48 |
| CCGATTAACATCAAACACCCCCCTGATGTTAATCGGGTCTTGATTCGCTTGACGCTGCTG | 4.8 | 4.57 |
| CCGATTAACATCAGAAGTTTCCCTGATGTTAATCGGGTCTTGATTCGCTTGACGCTGCTG | 5.14 | 4.43 |

Reference: PMC5700166
